# Data: PubChem BioAssay AID2315 (National Center for Advancing Translational Sciences (NCATS), 2010)
# In all, about 290,000 compounds went through this assay and about 27,000 (9.3%) were called active. The list comes from a sample in which actives are over-represented; it also holds similar structures and randomly drawn compounds. A number with no mark means an inactive call. No stated cut-off is given here; in the data, active means inhibition mostly above about 28% (no sharp cut-off); inactive means mostly below about 43%.
# Assay: A qHTS for Small Molecule Inhibitors of Shiga Toxin; further: 0% is about no effect
# Settings: Vero cells, Shiga toxin protein synthesis inhibition reporter; at 38.7 µM, active compounds read high
row,SMILES,inhibition
1,COCCCN1C(=O)C(=O)/C(=C(/O)c2ccc(S(=O)(=O)N3CCOCC3)cc2)C1c1ccc(F)cc1 (configuration not stated),-3.02%
2,Cc1cc(-c2nnc(SCC(=O)Nc3ccc(S(N)(=O)=O)cc3)n2N)n[nH]1,-4.71%
3,CC(=O)c1nn(-c2cccc(Br)c2)cc1C(=O)c1cccc2ccccc12,-19.7%
4,COc1ccc(NC(=O)CSc2ccc(-c3ccco3)nn2)c(OC)c1,-11.2%
5,Oc1cccc(/C=N/Nc2ccc(Cl)nn2)c1O,60.3% (active)
6,CCc1ccc(OCC(=O)N(Cc2ccccc2)C2CCS(=O)(=O)C2)cc1 (configuration not stated),-3.9%
7,O=C(O)CCCCc1nc2ccccc2s1,-9.29%
8,CCC(C)NC(=O)c1ccc(N2CCC3(CC2)OCCO3)c([N+](=O)[O-])c1 (configuration not stated),50.1% (active)
9,CCc1ccc(NC(=O)N[C@H](C(=O)O)C(C)CC)cc1 (some centres not stated),-3.77%
10,COC(=O)c1cc(NC(=O)c2ccco2)ccc1N1CCOCC1,-9.27%
11,Cc1ccc(OCCOc2cccc(/C=N/NC(N)=O)c2)cc1,56.6% (active)
12,COc1cc(SC)ccc1C(=O)N(Cc1ccccc1)c1ccccc1,-14.7%
13,Cc1ccc(S(=O)(=O)NCCCn2ccnc2)cc1C(=O)NC(C)C,-5.57%
14,O=C(OCc1ccc([N+](=O)[O-])cc1)c1ccccn1,1.67%
15,Cc1nc(-c2ccc(NC(=O)c3cccs3)cc2)cs1,45.3% (active)
16,COc1ccc(/C=C/c2c(-c3cccc(C)c3)oc3ccc(-c4ccc5c(c4)OCO5)cc23)cc1,-4.7%
17,O=c1c2ccccc2nc(N/N=C/c2ccccc2)n1O,4.04%
18,Cc1cc(C)cc(NC(=O)C2CCCN2S(=O)(=O)c2cccc3cccnc23)c1 (configuration not stated),-0.303%
19,Cc1ccc(O)c(CNc2nc3ccccc3[nH]2)c1,30.6%
20,CC(C)(C)n1ncc2c(=O)n(Cc3ccc(Cl)cc3)cnc21,33.8%
21,CN1CCNC(=O)C1CC(=O)NCCC1=CCCCC1 (configuration not stated),-5.56%
22,Cc1ccc(NC(=O)C2CC2c2ccccc2)cc1 (configuration not stated),32% (active)
23,CCN(CC)C(=O)C(=O)Nc1cccc(Br)c1,106% (active)
24,O=C(CSCc1ccc(Cl)cc1)N1CCN(Cc2ccc3c(c2)OCO3)CC1,1.49%
25,Cc1ccc(NC(=O)OCCNC(=O)c2ccncc2)cc1,47.9%

row,SMILES,inhibition
1,CCOc1ccccc1NC(=S)N1CCN(c2cccc(C)c2C)CC1,-4.41%
2,CCOC(=O)c1c(NC(=S)NC(=O)/C=C/c2cccs2)sc(C)c1C,-10.9%
3,CCc1ccc(NC(=O)CN2CCC(C(=O)c3ccc(OC)cc3)CC2)cc1,-10.2%
4,COc1ccc(C(=O)CSc2nnnn2C)c(OC)c1,32.4%
5,COc1ccc(/C=C(/NC(=O)c2ccc(C)cc2)c2nc3ccccc3[nH]2)cc1OC,-2.72%
6,O=C(NCCCN1CCOCC1)c1cc(-c2ccc(Cl)cc2)on1,23.1%
7,Cc1cc(C)c(C#N)c(Nc2cccc(Br)c2)n1,-8.95%
8,CCN(CC)c1ccc(C(=O)N/N=C(\C)c2cccc(OC)c2)cc1,22.3%
9,CC1CCCCC1NC(=O)CSc1nnc(-c2ccncc2)n1CCCN(C)C (configuration not stated),-1.04%
10,COc1ccccc1N1N=C(c2cccs2)CC1c1ccccc1 (configuration not stated),36.3% (active)
11,Cc1ccccc1Nc1c(-c2ccccc2)nc2ncccn12,19.2%
12,Cc1ccc(NS(=O)(=O)c2ccc(-c3coc(C)n3)cc2)c(C)c1,-3.55%
13,COc1ccc(NC(=O)c2ccc(OC)cc2)cc1,105% (active)
14,COc1ccccc1-c1nnc(NC(=O)c2ccc3ncsc3c2)o1,92.1% (active)
15,CC1(C)C2CC=C(/C=N/NC(=O)c3ccc(Cl)cc3)C1C2 (configuration not stated),30.5%
16,Cc1cc(C)n(-c2ccc(NC(=O)C3CCCCN3C(=O)c3cccs3)cc2)n1 (configuration not stated),11%
17,Nc1nc(SCC(=O)NCCN2CCOCC2)nc2sc3c(c12)CCC3,7.28%
18,COc1ccc(CN2CC(C(=O)NC3CCCCC3)CC2=O)cc1 (configuration not stated),-6.86%
19,Cc1cc(=O)n2nc(N3CCCC(C(=O)NCc4ccc(Cl)cc4)C3)sc2n1 (configuration not stated),-10.3%
20,Cn1cccc1C(=O)Nc1nccs1,39.3% (active)
21,Cc1cc(-c2n[nH]c(=S)n2-c2ccc(C)c(C)c2)no1,6.5%
22,Cc1cc(C)nc(N2CCC(C(=O)Nc3ccc4c(c3)OCCO4)CC2)n1,51.5%
23,COc1ccc(C(=O)CCC(=O)Nc2cccnc2)c(OC)c1,-20.3%
24,NS(=O)(=O)c1ccc(NC(=S)NC(=O)c2cccc(Br)c2)cc1,4.4%
25,COc1ccc(C)cc1NC(=O)CN(C)S(=O)(=O)c1ccc2c(c1)n(C)c(=O)c(=O)n2C,3.45%

row,SMILES,inhibition
1,Cc1ccc(S(=O)(=O)N2CCN(c3ccccc3)CC2)cc1C,-9.21%
2,O=C(O)CN1CCN(C(c2ccccc2)c2ccccc2)CC1,-10.2%
3,O=C(Nc1sc2c(c1C(=O)O)CCC2)c1ccccc1F,15%
4,CCc1nn(-c2cc(Oc3cccc4ccccc34)nc(-c3ccccc3)n2)c(N)c1C#N,-16.3%
5,CC(=O)NC(CC(=O)O)c1ccc(F)cc1 (configuration not stated),-5.08%
6,O=C(COC(=O)CCC(=O)c1cccs1)NCc1ccco1,-12.8%
7,CC(=O)c1cccc(NC(=O)C2CCN(C(=O)c3ccccc3Cl)CC2)c1,-18.7%
8,CN(c1ccccc1)S(=O)(=O)c1ccc(NC(=O)COc2ccccc2)cc1,-5.47%
9,Cc1ccc(-n2nc3cc(C)c(NC(=O)c4cccnc4)cc3n2)cc1,49% (active)
10,Cc1ccc2nc3c(cc(C(=O)NCCc4ccccc4)c(=N)n3CC3CCCO3)c(=O)n2c1 (configuration not stated),-3.67%
11,COc1cc(/C=C/C(=O)N2CCc3ccccc3C2)cc(OC)c1OC,-4.9%
12,Cc1cc(C)c(S(=O)(=O)c2cc(F)ccc2C)c(=O)[nH]1,-5.17%
13,Oc1ccc(/C=N/Nc2nc(-c3ccccc3F)nc3ccccc23)c(O)c1,16%
14,Cc1cc(C)nc(NC(=O)/C=C/c2ccc(Cl)cc2)n1,41.9%
15,CCn1c(=S)sc2c(=O)n(CC(=O)Nc3ccc(OC)cc3)c(C)nc21,-8.22%
16,O=C(NCc1ccncc1)C(=O)NCC1OCCN1S(=O)(=O)c1ccc(Br)cc1 (configuration not stated),-17%
17,O=C(Nc1c2c(nn1-c1ccccc1)CS(=O)(=O)C2)C1CCCC1,-3.43%
18,O=C(Nc1ccc(O)cc1)c1ccc(NC(=O)c2ccco2)cc1,32.1% (active)
19,COc1ccccc1CC(=O)Nc1ccc(S(=O)(=O)N2CCCC2)cc1,-2.78%
20,COc1ccc2oc(=O)c(C(=O)N3CCCC3)cc2c1,-3.3%
21,O=C(Nc1ccc2c(c1)CCC2)c1cccc(S(=O)(=O)Nc2ccccc2Cl)c1,8.91%
22,COc1ccc(CCNCc2c(-c3ccccc3)n(C)c3ccccc23)cc1,11.5%
23,CCCCSc1nnc(-c2ccc(C)cc2)o1,63.2% (active)
24,O=C(O)c1ccc(/C=C2/SC(=S)N(c3cccc(C(F)(F)F)c3)C2=O)cc1,-0.926%
25,O=C(c1cc(-c2ccccc2O)on1)N1CCCC1,111% (active)

row,SMILES,inhibition
1,Brc1ccccc1CN1CCC(Cc2ccccc2)CC1,14.5%
2,c1ccc(-c2csc(N3CCc4ccccc4C3)n2)cc1,57.4%
3,O=C(Cc1cccc2ccccc12)NNC(=O)Nc1ccc(Cl)cc1,62.1%
4,c1ccc(-n2ncc3c(N4CCCC4)ncnc32)cc1,27.5%
5,O=C(Nc1cccc(S(=O)(=O)Nc2ccc(Cl)cc2)c1)c1ccc2c(c1)OCCO2,11.3%
6,CCCc1c(C(=O)Nc2ccc(F)cc2)cnn1-c1ccccc1,58.3% (active)
7,C/C(N)=C(/C#N)C(=O)COC(=O)C1=NN(c2ccccc2)C(=O)CC1,-13.8%
8,CCCCC(=O)Nc1ccccc1N1CCN(c2ccc(F)cc2)CC1,-8.03%
9,COc1cccc(-c2cccc(NC(=O)C3CCN(C4CCC4)CC3)c2)c1,-10.9%
10,CCOC(=O)c1c(S(=O)(=O)Nc2cccc(Cl)c2)c(C)n(C)c1C,-10.6%
11,Cc1ccc(NC(=O)c2cc3ccccc3o2)cc1,118% (active)
12,O=C(/C=C/c1ccco1)Nc1ccc(Oc2ccccc2)cc1,80.2% (active)
13,CC(=O)N(C)c1ccc(NC(=O)C(F)(F)F)cc1,13.5%
14,O=C(Nc1cccc2ccccc12)N1CCC2(CC1)OCCO2,54.5% (active)
15,CCOCc1nnc(NC(=O)CCS(=O)(=O)Cc2ccccc2)s1,-3.13%
16,C[C@H](NC(=O)C1CC(=O)N(c2ccc3c(c2)OCCO3)C1)C(=O)N1CCC(C(=O)O)CC1 (some centres not stated),-10.9%
17,COc1ccc(-c2c3c(=O)n(C)c(=O)n(C)c3cn2-c2cccc(OC)c2)cc1,4.73%
18,CCC(C)(C)NC(=O)C(c1ccc(OC)cc1)N(C(=O)CCC(=O)Nc1cc(C)on1)c1ccc(OC)cc1OC (configuration not stated),8.4%
19,NC(=O)c1cc(S(=O)(=O)NCCCc2ccco2)cs1,19.4%
20,CCNC(=O)c1sccc1-n1cccc1,-7.99%
21,Cc1noc(C)c1CCC(=O)N1CCCC(CO)(Cc2ccccc2)C1 (configuration not stated),98.7% (active)
22,CCC(C)(C)NC(=O)C(c1ccc(O)cc1)N(Cc1ccco1)C(=O)CCC(=O)Nc1ccccn1 (configuration not stated),-12.1%
